# An excerpt weighted towards active compounds, which were near 2% of everything screened.
# aSyn yeast inh: rescues yeast growth from alpha-synuclein toxicity. Yeast expressing alpha-synuclein, growth rescue, BacTiter-Glo, 24 h. Potency, µM (series often up to 46.1 µM), without a hit: at the top dose growth rescue (activation), most hits filed as activators. 370,000 compounds, 0.14% hits; further: % of control where 0% means no effect; nearly all actives have a fitted effect of over 65% in size
#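 Readout is rescue of growth in alpha-synuclein-expressing yeast, so inhibitors of toxicity appear as activators. Growth after 24 hr at 30 deg C in galactose medium is quantified by luminescence.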
# Abeta rescue: A-beta toxicity reversal in yeast | yeast expressing A-beta42, growth rescue, OD600, 48 h; response scale: 0% DMSO, 100% iron-clioquinol control | Potency, µM (top dose mostly 46.1 µM), most hits filed as activators | 410,000 compounds, 0.063% hits | AID 1347071; further: nearly all actives have a fitted effect of over 55% in size
#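 Growth rescue measured by 600 nm absorbance after 48 h yeast culture at 30 C with compound. Values normalized between DMSO and an equimolar ferric chloride plus clioquinol control.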
# TDP-43 yeast inh: TDP-43 toxicity inhibition in yeast | AID 652104 | TDP-43 expressing yeast growth rescue, BacTiter-Glo, 24 h | Potency, µM (series often up to 46.1 µM), inactives show top-dose growth rescue (activation), usual class: activators | 410,000 compounds, 1.8% hits; further: % of control where 0% means no effect; nearly all actives have a fitted effect of over 50% in size
#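 Readout is BacTiter-Glo luminescence of cell growth, so inhibitors register as activators. TDP-43-expressing yeast at OD600=0.02 in galactose medium, after raffinose pregrowth to mid-log, were incubated with compound for 24 hr at 30 deg C.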
# S-ASM inh: blocks human secretory acid sphingomyelinase. 340,000 compounds, 0.006% hits. Potency, µM (series often up to 57.5 µM), for inactives: at the highest dose activity change, negative = inhibition, hits mostly inhibitors. placental ASM, HMU-PC fluorogenic substrate, 60 min. P17405
# Target sequence (P17405 47-631 limits assumed): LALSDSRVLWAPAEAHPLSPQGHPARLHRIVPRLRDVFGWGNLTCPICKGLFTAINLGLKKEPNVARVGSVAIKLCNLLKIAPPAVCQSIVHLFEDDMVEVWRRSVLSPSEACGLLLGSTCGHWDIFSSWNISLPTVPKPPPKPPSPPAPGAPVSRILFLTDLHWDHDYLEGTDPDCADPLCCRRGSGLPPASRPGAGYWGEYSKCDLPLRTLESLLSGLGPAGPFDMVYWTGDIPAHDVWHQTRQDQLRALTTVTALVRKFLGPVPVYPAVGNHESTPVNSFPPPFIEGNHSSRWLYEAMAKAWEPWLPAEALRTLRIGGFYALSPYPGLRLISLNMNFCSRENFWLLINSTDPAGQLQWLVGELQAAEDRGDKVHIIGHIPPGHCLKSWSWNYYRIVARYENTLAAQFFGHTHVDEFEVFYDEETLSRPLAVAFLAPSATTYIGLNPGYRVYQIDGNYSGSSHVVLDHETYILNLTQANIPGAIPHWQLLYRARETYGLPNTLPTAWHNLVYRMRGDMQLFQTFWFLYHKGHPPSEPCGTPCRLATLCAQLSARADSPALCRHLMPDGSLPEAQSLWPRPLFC
#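 Human placenta-derived ASM preincubated with compound 10 min at room temperature, then reacted with 9 uM (final) fluorogenic HMU-PC substrate for 60 min at 37 C. Stop solution raises pH to 10; fluorescence read at Ex 386/Em 447 nm.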
# Rango complex inh: inhibitors of Rango-importin beta complex formation; Q14974; Rango CFP/YFP FRET sensor + importin beta, 45 min; Potency, µM (top dose mostly 92.2 µM), for inactives: top-dose inhibition of complex formation; 340,000 compounds, 0.031% hits; AID 540263; calls by dose curve;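 further: 0% = DMSO wells and 100% = buffer wells lacking importin beta; nearly all actives have a fitted effect of over 15% in size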
#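 FRET biosensor Rango (snurportin 1 IBB between N-terminal EYFP and C-terminal Cerulean), 50 nM in PBS/1 mM DTT/0.02% Tween-20/0.1% BSA, preincubated 5 min RT with compound; 0.125 microM importin beta added, 45 min RT, CFP/YFP FRET ratio read.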
# Rango dissoc inh: inhibitors of RanGTP-induced Rango-importin beta complex dissociation. O95149+P62826. Biochemical FRET Rango-importin beta, RanGTP-induced dissociation. Potency, µM (series often up to 46.1 µM), for inactives: top-dose activity change, negative = inhibition. 340,000 compounds, 0.071% hits. AID 540253; calls by dose curve; further: % of control where 0% means no effect; nearly all actives have a fitted effect of over 45% in size
#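 Compounds preincubate 5 min with complex of recombinant Rango and importin beta in PBS with 1 mM DTT. Ran (0.6 uM) loaded with 2 mM GTP plus 0.2 uM RCC1 starts dissociation; FRET is recorded 45 min later.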
# Starred values were filed as active, the others as inactive; i = inactive; u = inconclusive; x = no result given; ! = repeats disagree; [ ] = remark or other dose. Unless noted, the call rests on the fitted dose curve; in most records, active means well fitted curve in the direction sought with a large enough effect; inconclusive means small, poorly fitted or top-dose-only effect, or another doubt; inactive means no such curve, though single readings can be large; an effect the other way counts as inactive or inconclusive. Potency means the concentration at half of the fitted maximal effect.
SMILES,aSyn yeast inh,Abeta rescue,TDP-43 yeast inh,S-ASM inh,Rango complex inh,Rango dissoc inh
Cc1nc2ccn(Cc3cccs3)c(=O)c2cc1C(=O)NCc1ccc(Br)cc1,x,i,-9%,x,x,x
O=C(/C=C/c1ccc(Cl)cc1)NCc1cccs1,10%,i,-5%,0%,0%,9%
CC(C)CC(NS(=O)(=O)OCC(Cl)(Cl)Cl)c1ccccc1 (stereo not given),-54%,i,-91%,-18%,-2%,19%
Clc1cccc(-c2nc3ccc(Br)cn3c2Cc2ccccc2)c1,-16%,i,u,x,x,x
Fc1ccccc1COc1ccc(/C=N/n2cnnc2)cc1,0%,i,11µM*,-6%,2%,13%
N/C(=N\OC(=O)c1ccc(F)cc1)c1ccc(Br)cc1,-12%,i,3.2µM*,-2%,-4%,4%
Cc1ccc(C(C)C)c(OCCSc2nc3ccccc3n2CC(O)CO)c1 (stereo not given),x,i,35µM*,x,x,x
COC(=O)c1n[nH]n(-c2ccccc2)c1=O,-1%,i,12%,x,x,x
COc1cc(OC)cc(-c2sc3ccc(OC)cc3c2C#CC(C)(C)O)c1,2%,i,11µM*,-10%,0%,0%
COc1ccc(N2CCN(C(=O)c3cc(S(=O)(=O)N4CCC(C)CC4)cn3C)CC2)cc1,x,i,25%,x,x,x
O=S(=O)(NCC(c1cccs1)S(=O)(=O)c1ccccc1)c1ccccc1 (stereo not given),x,i,2.8µM*,x,x,x
O=C1c2sc3nc4ccccc4n3c2C(=O)N1c1ccccc1Cl,-1%,i,11µM*,-10%,2%,1%
CC(Oc1ccccc1)C(=O)Nc1nnc2n1CCS2 (stereo not given),x,i,15%,x,x,x
O=S(=O)(c1c(Cl)sc(Cl)c1Br)N1CCCC1,10%,i,11µM*,-2%,-3%,0%
CCN1CCc2c(sc(-n3cccc3)c2C(C)NC(=O)Nc2ccccc2C)C1 (stereo not given),x,i,8%,x,x,x
CC(=O)N(/C=C1\SC(=S)N(c2ccccc2)C1=O)c1ccccc1,0%,i,28%,-12%,u,16µM*
Cc1cc(C(=O)N2CCN(c3cccc(Cl)c3)CC2)c2c(C)nn(-c3ccccc3Cl)c2n1,x,i,20µM*,x,x,x
CCOc1ccc(NC(=O)c2nc(S(=O)(=O)Cc3ccc(F)cc3)ncc2Cl)cc1,4%,x,x,x,x,x
O=C(Nc1nc2ccccc2n1CCN1CCCCC1)c1ccco1,-5%,i,7%,-1%,0%,11%
Cc1cc(-c2ccc(C)c(S(=O)(=O)NCCc3ccco3)c2)on1,15%,x,29%,-1%,-1%,u
COc1ccc(-c2nc(C)c(CCNS(=O)(=O)c3ccc(F)cc3)s2)cc1OC,7%,i,u,x,x,x
O=C(OCc1cc(=O)n2ccsc2n1)c1ccc(OC(F)F)cc1,7%,i,7.1µM*,-1%,0%,-15%
O=C(O)/C=C\c1ccccc1Oc1ccc(F)cc1,24%,i,0%,5%,3%,-10%
Cc1ccc(-c2nnc(Nc3cccc(Cl)c3)c3ccccc23)cc1S(=O)(=O)NCC1CCCO1 (stereo not given),x,i,10%,x,x,x
CC(Nc1cc(N2CCN(C(=O)C(C)(C)C)CC2)ccc1[N+](=O)[O-])c1ccccc1 (stereo not given),0%,i,20µM*,-25%,-1%,0%
SMILES,aSyn yeast inh,Abeta rescue,TDP-43 yeast inh,S-ASM inh,Rango complex inh,Rango dissoc inh
Cn1ncc(Cl)c1C(=O)N1CCN(c2ccc(Cl)c(Cl)c2)CC1,13%,i,13µM*,-6%,0%,0%
CC(C)(C)c1ccc(S(=O)(=O)Nc2noc3ccccc23)cc1,-11%,i,20µM*,0%,-1%,12%
O=C(Nc1cc(F)ccc1F)C1CCN(c2nc3ccccc3n3cccc23)CC1,x,i,-3%,x,x,x
Cc1cccc(C(=O)Nc2nc3c(s2)CCCC3)c1,x,i,u,x,x,x
COc1ccc(C(=O)Nc2ccc3nc(SCC(=O)N(C)c4ccccc4)sc3c2)cc1,x,i,22µM*,x,x,x
Nc1nc(N)nc(-c2ccc(Cl)c(Cl)c2)n1,0%,i,22µM*,5%,2%,-5%
CCN(c1ccccc1)S(=O)(=O)c1nnc(NC(=O)COc2ccc(OC)cc2)s1,x,i,3%,x,x,x
Cc1cc2ncn(-c3nnnn3-c3ccccc3)c2cc1C,1%,i,18µM*,-3%,-2%,2%
COc1ccc(CCNC(=O)c2ccc(CSc3ccc(Cl)cc3)o2)cc1OC,x,x,33µM*,x,x,x
CCOC(=O)N1CCN(c2ccc(S(=O)(=O)N3CCC(C)CC3)cc2[N+](=O)[O-])CC1,3%,i,22µM*,-11%,1%,18%
Cc1ccc(CNS(=O)(=O)c2ccc(Br)s2)cc1,14%,i,u,-2%,-1%,-3%
CCN(CC)c1ccc(/C=C2\C=Cc3ccccc32)cc1,2%,x,x,x,x,x
CCn1c2ccccc2c2cc(CN3CCN(Cc4ccc(Cl)cc4)CC3)ccc21,x,i,-11%,x,x,x
CSc1ccc(NC(=O)C2(C)CCN2C(=O)c2sccc2C)cc1 (stereo not given),2%,i,35µM*,x,x,x
Cc1cccc(C(=O)Nc2nnc(S(=O)(=O)N(C)c3ccccc3C)s2)c1,x,i,9%,x,x,x
Cc1sc2ccccc2[n+]1CC(=O)c1ccccc1,7%,i,11µM*,5%,3%,-22%
Clc1ccc(C(c2ccccc2)c2c[nH]c3ccccc23)s1 (stereo not given),-36%,i,20µM*,x,x,x
Cc1ccc2c(C)c(C(=O)N3CCC(O)(c4ccccc4)CC3)oc2c1C,10%,i,22µM*,-11%,-1%,0%
N/C(Cc1ccc(Cl)cc1Cl)=N\OC(=O)c1ccccc1,-75%,i,u,3%,1%,9%
Cc1c(C(=O)N(C)C)sc2c1c(=O)n(-c1ccc(Cl)c(Cl)c1)c(=O)n2CC(=O)Nc1ccc(Br)cc1F,4%,x,x,x,x,x
COc1ccc(CN2CSC(=S)N(Cc3ccc(OC)cc3)C2)cc1,-5%,i,32µM*,-3%,-1%,0%
CCOc1ccc(OCCCC(=O)O)cc1,17%,i,13µM*,4%,4%,22%
Cc1ccc(NC(=O)C2CCCN(c3cnccn3)C2)cc1Cl (stereo not given),x,i,22µM*,x,x,x
CCOC(=O)c1cccc(NC(=O)CCc2c(C)nn(-c3ccc(N4CCCC4)nn3)c2C)c1,x,i,22%,x,x,x
